Common to all, as to conditions: mRNA level, 48 h; actives raise or lower the signal
Read-out in test [1]: Insulin Like Growth Factor 1 (IGF1), IGF1 (gene 3479)
Nature of the test: LTEA_HepaRG_IGF1: Life Technologies and Expression Analysis (LTEA) Assay for Insulin Like Growth Factor 1 (IGF1) using HepaRG (AID 2283506). Summed up:
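Endpoint: IGF1 mRNA change by qRT-PCR, housekeeping-normalized, fitted bidirectionally relative to 0.5% DMSO vehicle. Human HepaRG cells were treated 48 h in serum-free induction medium, eight half-log concentrations topping at 100 uM.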

Read-out in test [2]: Intercellular Adhesion Molecule 1 (ICAM1), ICAM1 (gene 3383)
Put plainly: LTEA_HepaRG_ICAM1: Life Technologies and Expression Analysis (LTEA) Assay for Intercellular Adhesion Molecule 1 (ICAM1) using HepaRG (AID 2283507). An outline of the steps:
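Readout is qRT-PCR mRNA level, normalized to three housekeeping genes and fitted bidirectionally against 0.5% DMSO vehicle. Human HepaRG cultures received compound for 48 h, top concentration 100 uM with half-log dilutions.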

Read-out in test [3]: Insulin-like growth factor-binding protein 1 (IGFBP1), IGFBP1 (gene 3484)
Nature of the test: LTEA_HepaRG_IGFBP1: Life Technologies and Expression Analysis (LTEA) Assay for Insulin-like growth factor-binding protein 1 (IGFBP1) using HepaRG (AID 2283508). Summed up:
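Thawed HepaRG cells are plated for 48 h, switched to serum-free induction medium, then dosed in duplicate for another 48 h (100 uM top, half-log steps). Lysates in RLT go to qRT-PCR, and gain or loss of signal is fitted relative to vehicle.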

Read-out in test [4]: Interleukin 6 Receptor (IL6R), IL6R (gene 3570)
Put plainly: LTEA_HepaRG_IL6R: Life Technologies and Expression Analysis (LTEA) Assay for Interleukin 6 Receptor (IL6R) using HepaRG (AID 2283510).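 As to AC50: differentiated human HepaRG liver cells in serum-free induction medium; TaqMan qRT-PCR signal normalized to ACTB GAPDH and POLR2A housekeeping genes.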 Summed up:
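In this HepaRG screen, test chemicals act on cells for 48 h at up to 100 uM (eight half-log points, duplicate wells). IL6R expression is quantified by qRT-PCR after normalization to ACTB, GAPDH and POLR2A, with DMSO as baseline.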

Read-out in test [5]: Potassium channel subfamily K member 1 (KCNK1), KCNK1 (gene 3775)
Put plainly: LTEA_HepaRG_KCNK1: Life Technologies and Expression Analysis (LTEA) Assay for Potassium channel subfamily K member 1 (KCNK1) using HepaRG (AID 2283511). An outline of the steps: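 Human HepaRG cultures receive test chemicals for 48 h in 0.5% DMSO, top concentration 100 uM with half-log dilutions. Induction or suppression of KCNK1 mRNA relative to DMSO is derived by bidirectional fitting of qRT-PCR data.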

Read-out in test [6]: Keratin 19 (KRT19), KRT19 (gene 3880)
Put plainly: LTEA_HepaRG_KRT19: Life Technologies and Expression Analysis (LTEA) Assay for Keratin 19 (KRT19) using HepaRG (AID 2283512). Summed up:
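KRT19 transcript levels, measured by Fluidigm qRT-PCR against three housekeeping genes, are fitted for gain or loss of signal relative to DMSO. Human HepaRG cells receive test chemicals (top 100 uM, half-log steps, 0.5% DMSO) for 48 hours.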

Read-out in test [7]: JUN Transcription Factor, JUN (gene 3725)
Put plainly: LTEA_HepaRG_JUN: Life Technologies and Expression Analysis (LTEA) Assay for JUN Transcription Factor using HepaRG (AID 2283513). An outline of the steps: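 Gene-expression endpoint: JUN mRNA (qRT-PCR, normalized to three reference genes) in HepaRG cultures treated 48 h with chemicals, duplicate wells, 100 uM maximum with half-log dilutions; bidirectional fitting relative to 0.5% DMSO.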

Read-out in test [8]: Lipase C (LIPC), LIPC (gene 3990)
Nature of the test: LTEA_HepaRG_LIPC: Life Technologies and Expression Analysis (LTEA) Assay for Lipase C (LIPC) using HepaRG (AID 2283514). Summed up: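 In this multiplexed gene-expression screen, human HepaRG cultures received test chemicals for 48 h across eight concentrations with 100 uM highest, in duplicate. Values reflect LIPC mRNA induction or suppression versus DMSO vehicle, from normalized qRT-PCR.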

Read-out in test [9]: Lipoprotein lipase (LPL), LPL (gene 4023)
Put plainly: LTEA_HepaRG_LPL: Life Technologies and Expression Analysis (LTEA) Assay for Lipoprotein lipase (LPL) using HepaRG (AID 2283515). An outline of the steps:
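Concentration-response testing used half-log steps from 100 uM in 0.5% DMSO on human HepaRG cells, 48 h, duplicate wells. Phenobarbital 1 mM served as induction control; LPL mRNA was normalized to ACTB, GAPDH, POLR2A.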

Read-out in test [10]: MicroRNA 122 (MIR122), gene 406906
Put plainly: LTEA_HepaRG_MIR122: Life Technologies and Expression Analysis (LTEA) Assay for MicroRNA 122 (MIR122) using HepaRG (AID 2283516). Also: the transcript read is the microRNA miR-122. An outline of the steps: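 Changes in transcript abundance, up or down relative to 0.5% DMSO vehicle, were scored after 48 h chemical treatment of HepaRG cells (maximum 100 uM). Quantification used TaqMan qRT-PCR normalized to housekeeping genes.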

Read-out in test [11]: matrix metalloproteinase-10 (MMP10), MMP10 (gene 4319)
Put plainly: LTEA_HepaRG_MMP10: Life Technologies and Expression Analysis (LTEA) Assay for matrix metalloproteinase-10 (MMP10) using HepaRG (AID 2283517). An outline of the steps:
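In differentiated HepaRG cultures kept in 0.5% DMSO, test chemicals act for 48 h over an eight-point range with a top dose of 100 uM. Expression is then quantified by TaqMan RT-PCR against ACTB, GAPDH and POLR2A.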

Read-out in another test: MYC, MYC (gene 4609)
Put plainly: LTEA_HepaRG_MYC: Life Technologies and Expression Analysis (LTEA) Assay for MYC using HepaRG (AID 2283518). Summed up:
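HepaRG, ~100,000 cells/well, collagen I; 48 h plating; serum-free induction medium; 48 h dosing, duplicate, 100 uM top, half-log, 0.5% DMSO; total RNA → qRT-PCR MYC; gain/loss fit vs DMSO.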

Read-out in test [12]: matrix metalloproteinase-3 (MMP3), MMP3 (gene 4314)
Nature of the test: LTEA_HepaRG_MMP3: Life Technologies and Expression Analysis (LTEA) Assay for matrix metalloproteinase-3 (MMP3) using HepaRG (AID 2283519). An outline of the steps: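 Human liver HepaRG cultures received chemicals (top concentration 100 uM, 0.5% DMSO) for 48 h in duplicate. MMP3 mRNA induction or loss was then assessed via TaqMan qRT-PCR with housekeeping-gene normalisation.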

Read-out in test [13]: Paternally Expressed 10 (PEG10), PEG10 (gene 23089)
Put plainly: LTEA_HepaRG_PEG10: Life Technologies and Expression Analysis (LTEA) Assay for Paternally Expressed 10 (PEG10) using HepaRG (AID 2283520).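 As to AC50: PEG10 transcript by qRT-PCR normalised to ACTB GAPDH and POLR2A.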 Summed up:
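After 48 h exposure of differentiated HepaRG cells (0.5% DMSO vehicle, eight concentrations up to 100 uM, duplicates), PEG10 mRNA was measured by TaqMan qRT-PCR. Values were normalised to endogenous control genes and analysed bidirectionally against vehicle.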

Read-out in test [14]: Nuclear factor NF-kappa-B p105 subunit (Homo sapiens) (UniProt P19838)
Nature of the test: LTEA_HepaRG_NFKB1: Life Technologies and Expression Analysis (LTEA) Assay for Nuclear Factor Kappa B Subunit 1 (NFKB1) using HepaRG (AID 2283521).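 Also: differentiated human HepaRG liver cells in serum-free induction medium; TaqMan qRT-PCR transcript normalised to ACTB GAPDH and POLR2A housekeeping genes.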 An outline of the steps:
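HepaRG, 48 h exposure; 8-pt half-log series from 100 uM in 0.5% DMSO; duplicates. Readout: NFKB1 mRNA by qRT-PCR (Fluidigm arrays), housekeeping-normalized. Gain/loss fit vs DMSO baseline.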

Read-out in test [15]: Protein phosphatase 2A (PPP2R4), PTPA (gene 5524)
Nature of the test: LTEA_HepaRG_PPP2R4: Life Technologies and Expression Analysis (LTEA) Assay for Protein phosphatase 2A (PPP2R4) using HepaRG (AID 2283522). An outline of the steps: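 Using HepaRG cultures maintained in 0.5% DMSO, chemicals are tested 48 h at up to 100 uM in duplicate. Induction or suppression of PPP2R4 mRNA, measured by qRT-PCR, is fitted bidirectionally against the vehicle baseline.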

Read-out in test [16]: Phosphatase and tensin (PTEN), PTEN (gene 5728)
Put plainly: LTEA_HepaRG_PTEN: Life Technologies and Expression Analysis (LTEA) Assay for Phosphatase and tensin (PTEN) using HepaRG (AID 2283523). Summed up: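 Expression of PTEN is quantified in the human liver line HepaRG following two days of dosing (top concentration 100 uM, half-log dilutions, 0.5% DMSO). Values derive from bidirectional curve fitting relative to DMSO controls.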

Read-out in test [17]: solute carrier (SLC22A1), SLC22A1 (gene 6580)
Nature of the test: LTEA_HepaRG_SLC22A1: Life Technologies and Expression Analysis (LTEA) Assay for solute carrier (SLC22A1) using HepaRG (AID 2283524).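 As to AC50: differentiated human HepaRG liver cells in serum-free induction medium; TaqMan qRT-PCR normalized to ACTB GAPDH and POLR2A housekeeping genes.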 An outline of the steps: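 Transcript induction or suppression of SLC22A1 in human HepaRG cultures is scored after 48 h chemical treatment, with DMSO (0.5%) as baseline for bidirectional fitting. Concentrations span eight half-log points topping at 100 uM.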

Read-out in test [18]: Pyruvate Dehydrogenase Kinase 4 (PDK4), PDK4 (gene 5166)
Put plainly: LTEA_HepaRG_PDK4: Life Technologies and Expression Analysis (LTEA) Assay for Pyruvate Dehydrogenase Kinase 4 (PDK4) using HepaRG (AID 2283525). An outline of the steps: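 Eight-point, half-log concentration series (max 100 uM, 0.5% DMSO) applied to differentiated HepaRG cells for 48 h in duplicate. Endpoint: PDK4 mRNA induction or repression by qRT-PCR against DMSO baseline.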

Activity calls are given as the source filed them. The calls were made as follows: active = hit-call score of the fitted dose curve at least 0.9, where 1 is the maximum; inactive = score below 0.9.

Sequence of Nuclear factor NF-kappa-B p105 subunit (Homo sapiens) (P19838 whole entry, looked up): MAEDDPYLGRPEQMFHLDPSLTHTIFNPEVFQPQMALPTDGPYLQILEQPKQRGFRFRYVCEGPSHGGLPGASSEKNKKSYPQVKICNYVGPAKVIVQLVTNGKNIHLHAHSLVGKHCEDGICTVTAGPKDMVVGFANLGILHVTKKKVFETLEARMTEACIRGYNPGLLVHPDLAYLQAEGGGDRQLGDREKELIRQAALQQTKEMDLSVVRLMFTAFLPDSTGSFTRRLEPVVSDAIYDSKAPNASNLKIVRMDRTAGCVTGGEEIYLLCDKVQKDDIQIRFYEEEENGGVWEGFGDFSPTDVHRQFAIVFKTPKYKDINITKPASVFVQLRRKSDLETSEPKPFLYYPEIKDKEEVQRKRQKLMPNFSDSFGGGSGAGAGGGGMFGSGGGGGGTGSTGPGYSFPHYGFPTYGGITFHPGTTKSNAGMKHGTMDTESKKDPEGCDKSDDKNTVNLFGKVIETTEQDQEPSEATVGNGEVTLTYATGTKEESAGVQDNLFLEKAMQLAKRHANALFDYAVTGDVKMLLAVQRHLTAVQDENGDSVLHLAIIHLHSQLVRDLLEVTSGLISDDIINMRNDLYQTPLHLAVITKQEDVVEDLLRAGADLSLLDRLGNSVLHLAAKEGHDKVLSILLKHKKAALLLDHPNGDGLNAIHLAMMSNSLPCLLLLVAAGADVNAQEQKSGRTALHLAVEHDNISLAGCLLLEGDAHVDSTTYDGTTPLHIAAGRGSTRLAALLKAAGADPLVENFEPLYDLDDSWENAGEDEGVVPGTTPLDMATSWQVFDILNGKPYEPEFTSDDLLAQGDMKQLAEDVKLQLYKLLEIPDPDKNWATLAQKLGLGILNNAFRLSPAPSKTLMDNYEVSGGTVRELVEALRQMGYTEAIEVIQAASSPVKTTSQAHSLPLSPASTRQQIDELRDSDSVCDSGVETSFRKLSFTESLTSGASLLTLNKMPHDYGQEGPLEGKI

Consider `COCCOCCOCCOC`, for which the compound was classed as inactive in test [1], in [2], in test [3], in [4], in test [5] and in test [6]. Further, the outcome was “inactive” in test [7]; “inactive” in [8]; “inactive” in test [9]; “inactive” in test [10]; “inactive” in test [11]; “inactive” with MYC, MYC (gene 4609). In addition, the result in [12], in test [13], in test [14], in [15], in test [16] and in test [17] was inactive. For the same compound, the result in test [18] was inactive.
Regarding `CCOc1cccc(-n2cc(C(=O)N3CCN(c4cc(C(=O)O)c5ccccc5c4)CC3)nc2-c2ccc(C)cc2)c1`, the AC50 in test [1] is 26.6 µM (active); in test [3] it was 12.9 µM (active); in [4], 68.9 µM (active); in test [6], 16.2 µM (active); in [8] it was 31.3 µM (active); in test [9], 87.1 µM (active). Also, the AC50 in [10] was 30.4 µM (active); in [13] it was 33.2 µM (active); in test [15], 86.4 µM (active); in test [16], 79.2 µM (active); in [17] it was 29.9 µM (active). The outcome was “inactive” in [2]; “inactive” in [5]; “inactive” in test [7]; “inactive” in test [11]; “inactive” with MYC, MYC (gene 4609); “inactive” in test [12]. Besides, the compound was called inactive in test [14].
Regarding `Oc1ccc2c(c1)-c1ccccc1C2`, the compound was called inactive in [1], in test [2], in test [3], in test [4], in [5] and in [7]. The result in test [8], in [10], in test [11], in test [13], in test [15] and in [16] was inactive. Further, the result in [17] was inactive. Besides, the AC50 in [6] was 25 µM (active); in test [9], 25.2 µM (active); with MYC, MYC (gene 4609), 33.3 µM (active).

These data come from PubChem BioAssay (EPA / NIEHS).
